# Results from the supplement of paper PMC7595190.
# A number with no mark means an inactive call.
# Columns and labels:
# Test in all cases: CellTox Green cytotoxicity fluorescence relative to DMSO vehicle (fold of vehicle RFU); higher = more cell death (loss of membrane integrity), active = 2 or more
# CMK = test system: CMK
# In short: (§1)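 MV4-11, CMK and Kasumi-1 cells were plated in 96-well black optical-bottom plates at 4.0 × 10^4 cells per well, and CellTox Green reagent was added at the time of seeding. Single compounds from the Selleckchem apoptosis library were diluted in DMSO and added at final concentrations of 0.01, 0.1 and 1 µM, with 0.1% DMSO as vehicle. Plates were kept at 37 °C and 5% CO2 and read at 24, 48 and 72 h (Ex 485 nm, Em 520 nm). Cytotoxicity reflects loss of membrane integrity and is given as fluorescence relative to the DMSO vehicle, expressed as fold.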
# Kasumi-1 = test system: Kasumi-1
# In short: as §1
# MV4-11 = test system: MV4-11
# In short: as §1
Compound,"CellTox Green cytotoxicity fluorescence (CMK; 0.01 µM, 24 h)","CellTox Green cytotoxicity fluorescence (CMK; 0.01 µM, 48 h)","CellTox Green cytotoxicity fluorescence (CMK; 0.01 µM, 72 h)","CellTox Green cytotoxicity fluorescence (CMK; 0.1 µM, 24 h)","CellTox Green cytotoxicity fluorescence (CMK; 0.1 µM, 48 h)","CellTox Green cytotoxicity fluorescence (CMK; 0.1 µM, 72 h)","CellTox Green cytotoxicity fluorescence (CMK; 1 µM, 24 h)","CellTox Green cytotoxicity fluorescence (CMK; 1 µM, 48 h)","CellTox Green cytotoxicity fluorescence (CMK; 1 µM, 72 h)","CellTox Green cytotoxicity fluorescence (Kasumi-1; 0.01 µM, 24 h)","CellTox Green cytotoxicity fluorescence (Kasumi-1; 0.01 µM, 48 h)","CellTox Green cytotoxicity fluorescence (Kasumi-1; 0.01 µM, 72 h)","CellTox Green cytotoxicity fluorescence (Kasumi-1; 0.1 µM, 24 h)","CellTox Green cytotoxicity fluorescence (Kasumi-1; 0.1 µM, 48 h)","CellTox Green cytotoxicity fluorescence (Kasumi-1; 0.1 µM, 72 h)","CellTox Green cytotoxicity fluorescence (Kasumi-1; 1 µM, 24 h)","CellTox Green cytotoxicity fluorescence (Kasumi-1; 1 µM, 48 h)","CellTox Green cytotoxicity fluorescence (Kasumi-1; 1 µM, 72 h)","CellTox Green cytotoxicity fluorescence (MV4-11; 0.01 µM, 24 h)","CellTox Green cytotoxicity fluorescence (MV4-11; 0.01 µM, 48 h)","CellTox Green cytotoxicity fluorescence (MV4-11; 0.01 µM, 72 h)","CellTox Green cytotoxicity fluorescence (MV4-11; 0.1 µM, 24 h)","CellTox Green cytotoxicity fluorescence (MV4-11; 0.1 µM, 48 h)","CellTox Green cytotoxicity fluorescence (MV4-11; 0.1 µM, 72 h)","CellTox Green cytotoxicity fluorescence (MV4-11; 1 µM, 24 h)","CellTox Green cytotoxicity fluorescence (MV4-11; 1 µM, 48 h)","CellTox Green cytotoxicity fluorescence (MV4-11; 1 µM, 72 h)"
CN[C@@H](C)C(=O)N[C@H](C(=O)N1CCC[C@H]1c1nc(C(=O)c2ccc(F)cc2)cs1)C1CCCCC1,0.96,0.958,0.993,0.965,0.981,1.03,0.964,0.991,0.981,0.997,0.955,0.955,0.998,1.02,1.04,1.03,1.1,1.17,,,,,,,,,
Nc1ccccc1NC(=O)c1cnccn1,0.987,0.99,0.976,0.967,0.987,1.02,0.965,1.02,1.11,0.967,0.96,0.904,0.988,0.995,0.988,0.932,1,1.06,0.953,0.952,0.937,0.964,0.984,0.99,0.954,0.989,1.01
COc1cc(C(=O)O)ccc1NC(=O)[C@@H]1N[C@@H](CC(C)(C)C)[C@](C#N)(c2ccc(Cl)cc2F)[C@H]1c1cccc(Cl)c1F [Idasanutlin],0.938,0.944,0.96,0.943,0.953,1.01,0.963,1.01,0.933,1.01,0.971,0.962,0.966,0.949,0.947,1.01,1.03,1.03,,,,,,,,,
COc1cc(C(=O)N2CCC(N3CCN(C)CC3)CC2)ccc1Nc1ncc2c(n1)N(C)c1ccccc1C(=O)N2C,0.941,0.923,0.891,0.97,0.967,0.941,1.16,1.89,1.71,1.05,1.01,1.01,0.99,0.983,1,1.03,1.33,1.61,,,,,,,,,
CCN(CC)CCNC(=O)c1c(C)[nH]c(/C=C2\C(=O)Nc3ccc(F)cc32)c1C [Sunitinib],1.02,1.01,0.896,1,0.997,0.964,1.05,1.16,1.04,0.988,1.01,1.11,1.03,1.15,1.18,1.08,1.32,1.45,,,,,,,,,
O=C(NS(=O)(=O)c1ccc(Br)s1)c1ccc(Cl)cc1Cl [Tasisulam],0.98,0.972,0.934,0.99,0.99,0.959,0.986,1,0.903,1.02,1.02,1.01,1.01,0.99,0.984,0.975,0.963,0.96,,,,,,,,,
Fc1ccc(CNc2ncnc3ccc(F)cc23)cc1 [Spautin-1],0.96,1.08,1.16,0.971,0.943,0.916,0.983,0.967,0.917,1.03,1.04,0.987,1,1,0.997,1.04,1.01,1.01,0.982,0.965,0.962,0.962,0.942,0.936,1.03,1.02,1.02
CCCC[C@@H](C=O)NC(=O)[C@H](CC(C)C)NC(=O)OCc1ccccc1 [Calpeptin],1,0.98,0.961,0.992,1,1.02,0.994,1.01,1.01,0.957,0.968,0.962,0.965,0.93,0.913,1.01,1.02,1.03,,,,,,,,,
CCO[C@@H]1OC(=O)C[C@@H]1NC(=O)[C@@H]1CCCN1C(=O)[C@@H](NC(=O)c1ccc(N)c(Cl)c1)C(C)(C)C,0.989,0.988,1,0.971,0.981,0.995,0.96,0.975,1.03,0.954,0.953,0.948,0.98,0.961,0.948,0.997,1.02,1.03,,,,,,,,,
COc1nc(OCc2cccc(-c3ccccc3)c2C)ccc1CNCCNC(C)=O [PD-1/PD-L1 inhibitor 2],1.01,0.96,0.968,0.99,0.951,0.928,0.99,0.983,0.956,1,0.98,0.994,0.997,1.02,1.01,0.978,1,0.999,1.02,0.96,1,0.984,0.959,0.944,0.985,1,1.01
CC(=O)O/N=C1/C(c2c(O)[nH]c3cc(Br)ccc23)=Nc2ccccc21 [BIO-acetoxime],1.02,0.999,0.97,0.981,0.97,0.981,0.973,0.945,1.12,1.05,1.05,1.04,1.02,1.04,1.04,0.974,1.07,1.11,1.7,1.57,1.56,1.03,1.11,1.17,1.02,1.2,1.36
COC(=O)[C@H](CCSC)NC(=O)c1ccc(NC[C@@H](N)CS)cc1-c1ccccc1,0.934,0.924,0.941,0.896,0.897,0.941,0.938,0.978,1.04,0.974,0.922,0.926,0.932,0.927,0.924,0.941,0.973,0.997,0.942,0.936,0.953,0.947,0.943,0.932,0.927,0.931,0.944
Nc1cccc2c1CN(C1CCC(=O)NC1=O)C2=O (stereo unspecified) [Lenalidomide],0.938,0.942,0.905,0.932,0.929,0.898,0.948,0.969,0.783,0.986,0.897,0.88,0.951,0.933,0.915,0.986,1,0.982,,,,,,,,,
CC(=NNC(=S)N1CCC1)c1ccccn1,0.934,0.962,1.02,0.922,1.29,1.42,1.04,1.42,1.4,1.01,1.03,1.19,0.971,1.18,1.6,1.02,1.25,1.49,0.984,1.31,2.11 (active),0.983,1.53,2.27 (active),1.02,1.38,1.68
